Bioassay records: PubChem BioAssay, National Center for Advancing Translational Sciences (NCATS)
The list is not random: actives were taken first. Their share in the collection is about 2.4%.
Cruzain noTriton = inhibitors of Trypanosoma cruzi cruzain without detergent. P25779. purified cruzain, Z-FR-AMC fluorescence, no detergent. Potency, µM, most hits filed as inhibitors. hit rate 2.3% among 200,000; note: nearly all actives have a fitted effect of over 40% in size
Target sequence (P25779 123-467 limits assumed): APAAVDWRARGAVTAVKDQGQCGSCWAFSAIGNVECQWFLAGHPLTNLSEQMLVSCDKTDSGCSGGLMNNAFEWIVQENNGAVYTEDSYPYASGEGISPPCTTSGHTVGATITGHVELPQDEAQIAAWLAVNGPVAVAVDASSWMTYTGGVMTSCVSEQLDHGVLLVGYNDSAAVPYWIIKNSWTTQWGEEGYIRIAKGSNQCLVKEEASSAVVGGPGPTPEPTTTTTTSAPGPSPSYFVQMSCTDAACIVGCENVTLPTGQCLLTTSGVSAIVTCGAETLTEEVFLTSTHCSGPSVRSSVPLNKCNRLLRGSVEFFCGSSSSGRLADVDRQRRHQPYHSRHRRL
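Detergent-free condition (0.00005% Triton X-100) in acetate buffer pH 5.5 with DTT. 1.5 nM enzyme and compound were pre-mixed 15 min, then 2 uM Z-FR-AMC substrate added; reaction progress from fluorescence change between first and third reads (60 s).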
Cruzain Triton = inhibitors of Trypanosoma cruzi cruzain with detergent | P25779 | purified cruzain, Z-FR-AMC fluorescence, 0.01% Triton | Potency, µM, hits mostly inhibitors | AID 1478 | hit rate 0.43% among 200,000; note: nearly all actives have a fitted effect of over 40% in size
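15 min RT preincubation of 1.5 nM cruzain with compound, then 2 uM Z-FR-AMC added; kinetic AMC fluorescence, 60 s delta. Triton X-100 0.01%, pH 5.5.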
Of the large screens only hits and unclear results are named; the others gave an inactive call. Calls come from the whole dose curve; as a rule, active = well fitted curve in the direction sought with a large enough effect; inconclusive = small, poorly fitted or top-dose-only effect, or another doubt; inactive = no such curve, though single readings can be large; an effect the other way counts as inactive or inconclusive.

Cc1ccc(NC(=O)Nc2nnc(N3CCCC3)s2)cc1	none
CC(Oc1ccc2c(-c3ccccc3)cc(=O)oc2c1)C(=O)O (configuration not stated)	none
CC(C)(C)NC(=O)NC(=O)COC(=O)c1cccc(F)c1	none
COc1cccc(NC(=O)/C(C#N)=C\c2cn(Cc3ccc(Cl)cc3)c3ccccc23)c1	Cruzain noTriton 10µM
Cc1ccc(NC(=S)NC(NC(=O)C(C)(C)C)C(Cl)(Cl)Cl)c(C)c1 (configuration not stated)	none
CCOc1ccc(OCC)c(NC(=O)c2ccc(-c3ccccc3)s2)c1	none
CC(=O)CSc1nc(N)c(C#N)c(-c2cccs2)c1C#N	none
CC(C)C(=O)NCC(c1ccc2c(c1)OCO2)N1CCN(c2ccccc2)CC1 (configuration not stated)	none
Nc1ccc(C(=O)OCC(=O)N2CCc3ccccc3C2)cc1[N+](=O)[O-]	Cruzain noTriton 32µM
CC(=O)c1cccc(NC(=O)C2CCN(S(=O)(=O)c3ccc4[nH]c(=O)ccc4c3)CC2)c1	none
Oc1nc(Nc2ccc(Cl)cc2Cl)sc1/C=C1\C=Nc2ccccc21	Cruzain noTriton 25.1µM
O=C(O)Cc1sc(Nc2ccccc2)nc1-c1ccccc1	none
COC(=O)c1cccc(NC2=NS(=O)(=O)c3ccccc32)c1	none
COc1ccc(C(=O)c2cn(Cc3cccc(C)c3)c3cc4c(cc3c2=O)OCO4)cc1	none
COc1nc(N2CCCCCC2)nc(N2CCCCCC2)n1	none
Cc1cccc(NC(=O)CSc2cn(CC(=O)N3CCCCCC3)c3ccccc23)c1	none
O=C(Cn1c(-c2cccs2)cc2cc(F)ccc21)NCCc1ccc(Cl)cc1	Cruzain noTriton 12.6µM
COc1ccc(OC)c(/C=N/NC(=O)Cc2nc3ccccc3[nH]2)c1	Cruzain noTriton inconclusive, Cruzain Triton 22.4µM
O=C(NCCO)C(=O)NCC(c1ccc2c(c1)OCO2)N1CCOCC1 (configuration not stated)	none
Cc1ccc(OCC(=O)Nc2nnc(SCc3cc(=O)n4cc(C)ccc4n3)s2)cc1	none
CCCN(CCC)c1nn2c(=O)c(C(=O)NCc3cc(Br)ccc3OC)cnc2s1	none
CCOC(=O)c1cc(-c2ccccc2)sc1NC(=O)C(C)(C)C	none
CS(=O)(=O)N1CCc2cc(-c3csc(NC(=O)Cc4ccccc4)n3)ccc21	Cruzain noTriton inconclusive
COc1ccc(C(C(=O)NC2CCCCC2)N(C(=O)CCl)c2ccc(Cl)cc2)cc1 (configuration not stated)	Cruzain noTriton inconclusive
COc1ccc(OC)c(NS(=O)(=O)Cc2ccccc2)c1	Cruzain noTriton 32µM
CCOc1ccccc1NC(=O)CSc1nc2c(sc3ccccc32)c(=O)n1CCCC(=O)NC1CCCC1	none
Cc1cccc(C(=O)Nc2ccccc2SCc2cc(=O)c3cccc(C)c3[nH]2)c1	none
Cc1cc(N)n2nc(-c3ccccc3)cc2n1	none
Cc1nc2c(-c3ccccc3)c(C)nn2c(C)c1CCC(=O)NCc1cccc(Cl)c1	none
Cn1c(=O)oc2cc(S(=O)(=O)Nc3ccc4c(c3)OCO4)ccc21	Cruzain noTriton 32µM
COc1ccc2[nH]c3c(NCCN(C(C)C)C(C)C)ncnc3c2c1	Cruzain noTriton 13µM, Cruzain Triton inconclusive
Cc1ccn2c(c1)nc(=O)c1cc(S(=O)(=O)N3CCC(C)CC3)c(Cl)cc12	none
Nc1c(C(=O)NC2CCCC2)sc2nc(-c3cccs3)ccc12	Cruzain noTriton 25µM
CCN(CC)S(=O)(=O)c1ccc(C(=O)OCC(=O)Nc2sc3c(c2C#N)CCCCC3)cc1	Cruzain noTriton inconclusive
COc1ccc(-c2cc(C(F)(F)F)nc(N3CCCCCC3)n2)cc1	none
Cc1ccccc1Nc1nc(Nc2ccccc2C)nc(SC2=NCCS2)n1	Cruzain noTriton inconclusive
COc1cccc(CNc2ncc(-c3ccc(Br)cc3)n2C)c1	none
COC(=O)c1c(-c2cccs2)csc1NC(=O)COc1ccc(C(C)(C)C)cc1	Cruzain noTriton 25µM
Cc1nn(-c2ccccn2)c2c1C(c1c(F)cccc1Cl)C1=C(N2)c2ccccc2C1=O (configuration not stated)	Cruzain noTriton 25µM
CCOC(=O)c1[nH]c(C)c(C(=O)NCCc2ccccc2)c1C	none
CCOCCCn1c(=N)c(C(=O)NCc2ccccc2)cc2c(=O)n3ccccc3nc21	none
CCc1nnc(NC(=O)c2ccc(S(=O)(=O)N3CCCCC3C)cc2)s1 (configuration not stated)	none
CCc1ccc(OCC(=O)Nc2cc3oc4ccccc4c3cc2OC)c(Br)c1	none
O=C1CS(=O)(=O)C2(C(=O)N(Cc3ccccc3Cl)c3ccccc32)N1c1ccc(F)cc1 (configuration not stated)	Cruzain noTriton 2.5µM
COc1ccc(-c2noc(CC(=O)Nc3cc(OC)ccc3OC)n2)cc1	Cruzain noTriton 4µM
Cc1ccc(Cl)cc1NC(=O)COC(=O)c1ccc(COc2ccc3c(C)cc(=O)oc3c2)cc1	Cruzain noTriton 7.94µM
CCCOC1(C(F)(F)F)NC(=O)N(c2ccc(Cl)cc2)C1=O (configuration not stated)	none
CC(C)CCNS(=O)(=O)c1ccc(-c2ccc(S(=O)(=O)NCCC(C)C)cc2)cc1	Cruzain noTriton 10µM
Cc1nc(CC(=O)Nc2ccc(C(N)=O)cc2)cs1	none
O=C(CSCc1ccc(F)cc1)N1CCc2c([nH]c3ccccc23)C1c1ccccc1 (configuration not stated)	none
O=C(Cn1c(=O)n(Cc2ccco2)c(=O)c2c3c(sc21)CCCCC3)c1ccccc1	Cruzain noTriton 25.1µM
Cc1ccc(-n2c(C)cc(/C=N/NC(=O)Cn3c4ccccc4c(=O)c4ccccc43)c2C)cc1	Cruzain noTriton inconclusive
CCCCCCCCCCCCCCCC(O)C(N)CO (configuration not stated)	Cruzain noTriton inconclusive, Cruzain Triton 18µM
CCCCCCc1c(C)c2c(cc(C)c3c(C)c(C)oc32)oc1=O	none
Cc1oc(-c2ccc(C(=O)NCc3ccccc3)cc2)nc1CS(=O)(=O)c1ccccc1	Cruzain noTriton inconclusive
Fc1ccc(Nc2ncncc2-c2ccccc2C(F)(F)F)cc1	none
Cc1ccc(C(=O)C(OC(=O)CNS(=O)(=O)c2ccccc2)c2ccccc2)cc1 (configuration not stated)	Cruzain noTriton 32µM, Cruzain Triton inconclusive
Cc1ccc(/C=C/C(=O)Nc2ccc(Cl)cc2Cl)cc1	none
c1ccc(-c2cc(-c3nnc4n3N=C(c3ccc5ccccc5c3)CS4)[nH]n2)cc1	Cruzain noTriton 25.1µM
CN(C)c1ccc(CN(CC2CCCO2)C(=O)COc2ccc(Cl)cc2)cc1 (configuration not stated)	none
